This note sets out measurements from PubChem BioAssay (Tox21).

SMILES strings stand for the structures. Unmarked numbers belong to inactive results. Records with an inconclusive call do not appear. Calls of active or inactive are those of the source. Unless noted, the call rests on the fitted dose curve; in most records, active means well fitted curve in the direction sought with a large enough effect in the repeat runs; inconclusive means weak or mixed curves; inactive means no such curve, though single readings can be large; an effect the other way counts as inactive or inconclusive.

In assay [1] the target is Thyrotropin-releasing hormone receptor (Homo sapiens) (UniProt P34981). The assay can be described thus: qHTS assay to identify small molecule agonists of the thyrotropin-releasing hormone receptor (TRHR) signaling pathway (AID 1346891; calls by dose curve;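 further: HEK293 cells expressing TRHR with calcium dye readout; series mostly up to about 58 µM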). The essentials:
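Cells: TRHR-Hek293, seeded and incubated 18 h. Dye loading: 2 h at 37 °C. Compound added from DMSO stock by pin tool. Read-out: kinetic calcium fluorescence over 3 min.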
(In qHTS, concentration-response curves come from the screen itself.)

Assay [2] in a line: Human pregnane X receptor (PXR) small molecule agonists, qHTS cell viability counter screen (AID 1346977). Further: nearly all actives have a fitted effect of over 50% in size. An outline of the steps:
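Cytotoxicity counter screen run in the same wells as the PXR luciferase assay, using PXR-Luc HepG2 cells in charcoal-stripped serum medium. Viability: CellTiter-Fluor fluorescence after 24hr compound treatment.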

Assay [3] in a line: Caspase-3/7 induction in CHO-K1 cells by small molecules, qHTS cell viability counter screen (AID 1346979). Further: nearly all actives have a fitted effect of over 35% in size. The essentials: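 Cytotoxicity counter screen run in parallel with the caspase-3/7 assay: CHO-K1 cells, 16hr compound treatment at 37C, then CellTiter-Fluor for 1hr before fluorescence reading.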
Assay [4] can be described thus: Caspase-3/7 induction in CHO-K1 cells by small molecules, qHTS assay (AID 1346980). Further: nearly all actives have a fitted effect of over 15% in size. An outline of the steps:
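Wild-type cells were seeded at 1,500 per well and settled 5 hr at 37 C, 5% CO2, then exposed to DMSO-dissolved compounds for 17 hr. Caspase-Glo 3/7 reagent was added, and luminescence was read after 30min at room temperature.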

Assay [5] is described as follows: Caspase-3/7 induction in HepG2 cells by small molecules, qHTS cell viability counter screen (AID 1346981). Further: series mostly up to about 92 µM; nearly all actives have a fitted effect of over 30% in size. An outline of the steps: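 HepG2, WT, 2,000 cells/well; 5 hr pre-incubation 37 C/5% CO2; compound pin-transferred from DMSO; 16 hr exposure; CellTiter-Fluor, 1 hr; fluorescence read.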
The target of assay [6] is Nuclear receptor subfamily 1 group I member 2 (Homo sapiens) (UniProt O75469). The experiment in a line: Human pregnane X receptor (PXR) small molecule agonists, qHTS assay (AID 1346982). Further: nearly all actives have a fitted effect of over 35% in size. Further: potency means the concentration at half of the fitted maximal effect. The essentials:
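Luciferase signal from ONE-Glo (30 min, room temperature) measured activation of hPXR-driven CYP3A4 reporter expression in PXR-Luc HepG2 cells treated with compounds for 24 hr at 37 C.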

The target of assay [7] is Acetylcholinesterase (Homo sapiens) (UniProt P22303). The experiment in a line: Acetylcholinesterase (AChE) small molecule antagonists: colormetric cell-based qHTS assay (AID 1347395; calls by dose curve; further: nearly all actives have a fitted effect of over 30% in size). The essentials: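 Cells (SH-SY5Y, 2,000 per well) are seeded and left overnight at 37 C. Compound is added for 30 min, then DTNB and acetylthiocholine for a further 90 min at 37 C before absorbance-based thiocholine detection.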

For assay [8] the target is unchanged. The experiment in a line: Acetylcholinesterase (AChE) small molecule antagonists: enzyme-based qHTS assay (AID 1347397; calls by dose curve; further: nearly all actives have a fitted effect of over 55% in size). To be noted: Potency: AChE enzyme activity inhibition; outcome: AChE enzyme activity inhibition. An outline of the steps:
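Recombinant human AChE, dispensed at 50 mU/mL, was preincubated with Tox21 10K compounds or DMSO vehicle for 30 min at room temperature. DTNB plus acetylthiocholine was then added, and thiocholine was measured colorimetrically after a further 10 min.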

The target is the same in assay [9]. The assay can be described thus: Acetylcholinesterase (AChE) small molecule antagonists: fluorescence cell-based qHTS assay (AID 1347398; calls by dose curve; further: nearly all actives have a fitted effect of over 50% in size). To be noted: Potency: AChE activity; outcome: AChE activity. An outline of the steps:
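Human SH-SY5Y cells were plated overnight at 37 C, exposed to compound for 30 min at 37 C, 5% CO2, then given acetylthiocholine plus Thiolite Green for 40 min at room temperature; thiocholine fluorescence (Ex/Em 490/520 nm) reports endogenous AChE activity.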

The target is the same in assay [10]. The experiment in a line: Acetylcholinesterase (AChE) small molecule antagonists: enzyme-based qHTS assay with human liver microsomes (AID 1347399; calls by dose curve; further: nearly all actives have a fitted effect of over 60% in size). Particulars: Potency: qHTS inhibition; outcome: qHTS inhibition. An outline of the steps:
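Recombinant human AChE (50 mU/mL in the enzyme mix) and human liver microsomes (0.25 mg/mL final) were preincubated with compound and NADPH (0.25 mg/mL final) for 30 min at 37 C. Acetylthiocholine/DTNB was then added; thiocholine was read colorimetrically after 10 min at room temperature.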

Assay [11] deals with Cytochrome P450 2C19 (Homo sapiens) (UniProt P33261). The assay can be described thus: Cytochrome P450 Family 2 Subfamily C Member 19 (CYP2C19) small molecule antagonists: luciferase reporter qHTS assay (AID 1671197). Further: nearly all actives have a fitted effect of over 65% in size. Further: potency means the concentration at half of the fitted maximal effect. An outline of the steps: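 Compounds were tested on CYP2C19 activity via proluciferin conversion to luciferin. The 37C, 1 h reaction followed NADPH addition; detection reagent stopped it.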
A general note: In a reporter assay the amount or activity of a reporter protein is the signal.

The target of assay [12] is Cytochrome P450 1A2 (Homo sapiens) (UniProt P05177). The assay can be described thus: Cytochrome P450 Family 1 Subfamily A Member 2 (CYP1A2) small molecule antagonists: luciferase reporter qHTS assay (AID 1671199). Further: nearly all actives have a fitted effect of over 50% in size. Further: potency means the concentration at half of the fitted maximal effect. The essentials:
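P450-Glo CYP1A2, 1536-well qHTS: enzyme/proluciferin substrate + cpd (DMSO), 10 min RT; NADPH regen, 1 h RT; detection reagent, 20 min; luminescence, RLU.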

For assay [13], the target named is Voltage-gated inwardly rectifying potassium channel KCNH2 (Homo sapiens) (UniProt Q12809). The experiment in a line: Human Ether-a-go-go-Related Gene (hERG) channel small molecule antagonists: fluorescence cell-based qHTS assay (AID 1671200).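 Further: hERG-expressing U2OS cells given a thallium stimulus after FluxOR II dye loading; series mostly up to about 77 µM; nearly all actives have a fitted effect of over 50% in size.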 An outline of the steps: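 Fluorescence at 540 nm emission (480 nm excitation) was recorded kinetically for 2 min at 1-second intervals once the thallium-containing stimulus reached cells previously loaded with FluxOR II dye.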
A general note: Block of hERG is tested as a sign of cardiac risk.

Assay [14] addresses Nuclear receptor subfamily 1 group I member 2 (Rattus norvegicus) (UniProt Q9R1A7). The experiment in a line: Rat pregnane X receptor (rPXR) activation by small molecules, qHTS assay (AID 1346983). Further: nearly all actives have a fitted effect of over 20% in size. Particulars: rPXR luciferase reporter cells, One-Glo luminescence, 24 h; hits give high values. The essentials: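 Cell-based rPXR luciferase reporter assay, 2,000 cells per well, rested 5hr at 37 C before compound addition in DMSO, then 24 hr at 37 C. One-Glo reagent was added and luminescence read after 30 min at room temperature.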

Assay [15] deals with Nuclear receptor subfamily 1 group I member 2 (Homo sapiens) (UniProt O75469). The experiment in a line: Human pregnane X receptor (PXR) activation by small molecules, qHTS assay (AID 1346985). Further: nearly all actives have a fitted effect of over 40% in size. An outline of the steps:
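DPX-2 cells (HepG2 co-transfected with a PXR response element and a CYP3A4-promoter luciferase construct) were seeded at 2,000 per well, rested 5 hr at 37C, then exposed to DMSO-dissolved compounds for 24 hr. Activation was read as luciferase luminescence.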

Assay [16] addresses Cytochrome P450 2D6 (Homo sapiens) (UniProt P10635). The assay can be described thus: Cytochrome P450 Family 2 Subfamily D Member 6 (CYP2D6) small molecule antagonists: luciferase reporter qHTS assay (AID 1671196). Further: nearly all actives have a fitted effect of over 50% in size. Further: potency means the concentration at half of the fitted maximal effect. An outline of the steps:
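Read-out is luminescence from luciferin formed by CYP2D6 turnover of a proluciferin substrate, recorded as relative luminescence units. Reactions ran 1 h at room temperature after NADPH regeneration solution was added.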

The target of assay [17] is Cytochrome P450 2C9 (Homo sapiens) (UniProt P11712). The experiment in a line: Cytochrome P450 Family 2 Subfamily C Member 9 (CYP2C9) small molecule antagonists: luciferase reporter qHTS assay (AID 1671198). An outline of the steps: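 CYP2C9 activity was measured with a P450-Glo proluciferin substrate. Enzyme–substrate mix was held with compound for 10 min at room temperature, then NADPH regeneration solution was added for 1 h at 37C. Luciferin product was read as luminescence.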

Assay [18] addresses Cytochrome P450 3A4 (Homo sapiens) (UniProt P08684). The experiment in a line: Cytochrome P450 Family 3 Subfamily A Member 4 (CYP3A4) small molecule antagonists: luciferase reporter qHTS assay (AID 1671201). An outline of the steps:
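qHTS, 1536-well. CYP3A4 + proluciferin substrate, cpd 10 min RT → NADPH regen 1 h RT → detection reagent 20 min → luminescence (RLU). Ketoconazole positive control.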

Assay [19] can be described thus: Caspase-3/7 induction in HepG2 cells by small molecules, qHTS assay (AID 1346978). Further: nearly all actives have a fitted effect of over 15% in size. An outline of the steps:
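Wild-type HepG2 cells (2,000/well) were settled 5 h at 37 C, 5% CO2, then exposed to compounds in DMSO for 17 h. Caspase-3/7 activity was read by luminescence 30 min after adding Caspase-Glo 3/7 reagent at room temperature.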
On the % scale 0 is the no-effect control and ±100 the full control effect.

Chain of Acetylcholinesterase (Homo sapiens) (P22303 whole entry, looked up): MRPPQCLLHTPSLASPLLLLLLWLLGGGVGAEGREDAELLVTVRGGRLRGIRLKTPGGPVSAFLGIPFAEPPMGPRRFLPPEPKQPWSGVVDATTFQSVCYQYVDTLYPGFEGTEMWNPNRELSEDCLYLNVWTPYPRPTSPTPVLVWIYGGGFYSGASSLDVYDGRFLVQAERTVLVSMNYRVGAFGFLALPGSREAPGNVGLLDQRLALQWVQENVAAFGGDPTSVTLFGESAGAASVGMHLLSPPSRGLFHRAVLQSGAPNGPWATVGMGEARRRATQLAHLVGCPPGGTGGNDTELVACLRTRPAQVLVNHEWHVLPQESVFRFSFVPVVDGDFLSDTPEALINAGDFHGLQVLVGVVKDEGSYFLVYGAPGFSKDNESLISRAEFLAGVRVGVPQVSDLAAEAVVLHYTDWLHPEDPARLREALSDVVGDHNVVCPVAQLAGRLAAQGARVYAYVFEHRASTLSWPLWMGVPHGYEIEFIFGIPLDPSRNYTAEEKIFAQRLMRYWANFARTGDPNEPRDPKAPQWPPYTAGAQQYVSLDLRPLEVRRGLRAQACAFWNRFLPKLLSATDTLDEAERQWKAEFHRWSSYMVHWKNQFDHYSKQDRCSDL
Chain of Cytochrome P450 2C9 (Homo sapiens) (P11712 whole entry, looked up): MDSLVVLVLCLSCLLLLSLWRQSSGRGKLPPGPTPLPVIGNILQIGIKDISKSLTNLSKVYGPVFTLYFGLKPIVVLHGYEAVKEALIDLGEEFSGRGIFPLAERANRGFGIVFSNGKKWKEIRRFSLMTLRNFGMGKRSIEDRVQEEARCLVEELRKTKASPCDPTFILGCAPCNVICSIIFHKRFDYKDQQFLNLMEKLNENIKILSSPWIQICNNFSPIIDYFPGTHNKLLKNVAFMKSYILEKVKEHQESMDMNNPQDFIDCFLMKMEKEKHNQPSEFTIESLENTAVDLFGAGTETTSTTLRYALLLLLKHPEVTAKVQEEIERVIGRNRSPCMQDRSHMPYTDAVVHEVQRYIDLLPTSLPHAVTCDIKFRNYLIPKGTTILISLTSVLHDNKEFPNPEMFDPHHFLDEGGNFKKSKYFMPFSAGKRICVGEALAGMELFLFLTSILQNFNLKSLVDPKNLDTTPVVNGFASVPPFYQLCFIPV
Chain of Cytochrome P450 2C19 (Homo sapiens) (P33261 whole entry, looked up): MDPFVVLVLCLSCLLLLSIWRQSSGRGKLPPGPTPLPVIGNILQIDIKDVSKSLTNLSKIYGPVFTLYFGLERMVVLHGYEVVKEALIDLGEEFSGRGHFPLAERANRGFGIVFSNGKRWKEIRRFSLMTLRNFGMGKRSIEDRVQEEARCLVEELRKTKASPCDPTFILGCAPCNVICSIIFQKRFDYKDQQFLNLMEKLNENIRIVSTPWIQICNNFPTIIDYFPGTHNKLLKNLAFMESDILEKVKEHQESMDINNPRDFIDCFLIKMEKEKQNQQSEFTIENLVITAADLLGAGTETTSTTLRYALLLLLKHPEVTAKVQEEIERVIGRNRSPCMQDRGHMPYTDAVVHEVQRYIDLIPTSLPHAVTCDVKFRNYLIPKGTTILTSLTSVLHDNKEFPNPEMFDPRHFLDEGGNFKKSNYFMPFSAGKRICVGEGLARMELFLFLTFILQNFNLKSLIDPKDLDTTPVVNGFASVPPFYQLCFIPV
Chain of Voltage-gated inwardly rectifying potassium channel KCNH2 (Homo sapiens) (Q12809 whole entry, looked up): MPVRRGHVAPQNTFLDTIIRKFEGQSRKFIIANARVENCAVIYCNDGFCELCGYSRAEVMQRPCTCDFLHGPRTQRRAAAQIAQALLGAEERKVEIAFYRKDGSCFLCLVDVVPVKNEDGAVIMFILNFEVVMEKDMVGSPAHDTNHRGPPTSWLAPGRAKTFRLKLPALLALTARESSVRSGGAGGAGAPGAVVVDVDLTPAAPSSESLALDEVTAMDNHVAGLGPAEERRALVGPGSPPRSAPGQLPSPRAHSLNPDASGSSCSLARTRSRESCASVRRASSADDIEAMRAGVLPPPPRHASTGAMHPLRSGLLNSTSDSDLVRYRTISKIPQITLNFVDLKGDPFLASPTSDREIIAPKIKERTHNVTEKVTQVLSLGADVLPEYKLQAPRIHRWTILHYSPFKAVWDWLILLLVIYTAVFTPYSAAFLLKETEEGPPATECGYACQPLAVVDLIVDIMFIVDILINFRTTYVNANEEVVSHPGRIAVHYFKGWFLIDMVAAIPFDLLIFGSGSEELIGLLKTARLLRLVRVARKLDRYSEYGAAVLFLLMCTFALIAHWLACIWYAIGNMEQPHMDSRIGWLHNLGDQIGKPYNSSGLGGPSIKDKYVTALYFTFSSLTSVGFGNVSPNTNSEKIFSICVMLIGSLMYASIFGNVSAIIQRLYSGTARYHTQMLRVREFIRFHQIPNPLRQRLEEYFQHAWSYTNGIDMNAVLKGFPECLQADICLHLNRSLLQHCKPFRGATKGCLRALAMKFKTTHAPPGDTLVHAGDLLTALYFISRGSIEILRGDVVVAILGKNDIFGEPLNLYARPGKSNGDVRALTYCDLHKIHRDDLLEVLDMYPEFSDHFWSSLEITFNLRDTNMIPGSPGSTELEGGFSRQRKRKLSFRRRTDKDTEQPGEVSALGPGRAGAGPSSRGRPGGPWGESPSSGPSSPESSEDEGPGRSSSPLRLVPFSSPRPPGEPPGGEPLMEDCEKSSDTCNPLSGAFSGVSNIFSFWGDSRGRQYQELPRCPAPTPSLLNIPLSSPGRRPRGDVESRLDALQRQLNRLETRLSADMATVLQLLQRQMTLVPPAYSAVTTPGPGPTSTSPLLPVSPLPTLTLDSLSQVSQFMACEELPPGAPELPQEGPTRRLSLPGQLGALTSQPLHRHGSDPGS
Chain of Cytochrome P450 1A2 (Homo sapiens) (P05177 whole entry, looked up): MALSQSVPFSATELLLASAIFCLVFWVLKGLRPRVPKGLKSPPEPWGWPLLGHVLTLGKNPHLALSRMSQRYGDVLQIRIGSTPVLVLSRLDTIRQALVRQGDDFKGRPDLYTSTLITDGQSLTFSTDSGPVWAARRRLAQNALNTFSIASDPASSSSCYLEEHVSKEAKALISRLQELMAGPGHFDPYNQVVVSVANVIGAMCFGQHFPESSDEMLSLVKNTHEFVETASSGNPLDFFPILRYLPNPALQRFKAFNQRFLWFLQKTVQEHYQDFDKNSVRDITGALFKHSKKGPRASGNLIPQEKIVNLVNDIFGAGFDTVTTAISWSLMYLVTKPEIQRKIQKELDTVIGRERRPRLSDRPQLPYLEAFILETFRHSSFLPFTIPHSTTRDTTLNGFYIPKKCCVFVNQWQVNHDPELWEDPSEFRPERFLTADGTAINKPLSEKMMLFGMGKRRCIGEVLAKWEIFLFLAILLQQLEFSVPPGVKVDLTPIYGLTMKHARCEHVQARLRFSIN
Chain of Thyrotropin-releasing hormone receptor (Homo sapiens) (P34981 whole entry, looked up): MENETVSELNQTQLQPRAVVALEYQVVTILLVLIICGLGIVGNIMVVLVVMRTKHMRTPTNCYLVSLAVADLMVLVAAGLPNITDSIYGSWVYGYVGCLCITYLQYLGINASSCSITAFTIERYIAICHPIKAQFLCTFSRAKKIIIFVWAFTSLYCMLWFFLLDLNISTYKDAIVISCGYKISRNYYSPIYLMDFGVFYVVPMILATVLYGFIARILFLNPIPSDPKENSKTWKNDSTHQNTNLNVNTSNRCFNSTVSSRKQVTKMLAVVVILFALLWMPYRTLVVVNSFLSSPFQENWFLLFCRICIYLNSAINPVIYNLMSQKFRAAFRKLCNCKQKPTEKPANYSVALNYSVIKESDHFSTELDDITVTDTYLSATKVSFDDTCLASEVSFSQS
Chain of Nuclear receptor subfamily 1 group I member 2 (Homo sapiens) (O75469 whole entry, looked up): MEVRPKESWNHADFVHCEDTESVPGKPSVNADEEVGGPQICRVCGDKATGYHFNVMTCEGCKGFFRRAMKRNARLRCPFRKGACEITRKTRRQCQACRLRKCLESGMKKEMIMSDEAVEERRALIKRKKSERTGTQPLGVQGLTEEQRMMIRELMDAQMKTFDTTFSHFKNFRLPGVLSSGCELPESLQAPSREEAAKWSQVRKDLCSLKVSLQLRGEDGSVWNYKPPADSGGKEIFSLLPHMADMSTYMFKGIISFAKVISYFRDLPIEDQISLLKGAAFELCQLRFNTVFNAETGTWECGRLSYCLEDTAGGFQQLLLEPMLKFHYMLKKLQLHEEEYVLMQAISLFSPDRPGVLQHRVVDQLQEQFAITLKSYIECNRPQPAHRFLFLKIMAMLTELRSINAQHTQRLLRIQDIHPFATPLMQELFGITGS
Chain of Cytochrome P450 3A4 (Homo sapiens) (P08684 whole entry, looked up): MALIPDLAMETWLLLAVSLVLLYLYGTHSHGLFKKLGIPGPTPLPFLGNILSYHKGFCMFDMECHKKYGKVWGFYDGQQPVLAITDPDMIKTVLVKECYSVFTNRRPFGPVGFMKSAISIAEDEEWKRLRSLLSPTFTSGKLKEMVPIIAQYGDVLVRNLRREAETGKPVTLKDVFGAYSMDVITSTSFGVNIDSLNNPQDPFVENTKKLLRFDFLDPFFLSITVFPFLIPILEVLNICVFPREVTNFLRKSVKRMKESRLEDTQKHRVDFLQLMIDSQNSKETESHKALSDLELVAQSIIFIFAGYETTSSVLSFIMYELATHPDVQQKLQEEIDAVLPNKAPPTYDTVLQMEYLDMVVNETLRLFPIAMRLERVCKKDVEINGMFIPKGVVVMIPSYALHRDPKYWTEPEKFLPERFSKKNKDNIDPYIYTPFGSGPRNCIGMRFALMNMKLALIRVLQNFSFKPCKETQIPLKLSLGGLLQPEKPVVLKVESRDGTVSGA

In the case of `CCOC(=O)Nc1cccc(OC(=O)Nc2ccccc2)c1`, the compound was called inactive in assay [1] and in assay [4]. The Potency entry in assay [2], in [3], in assay [5], in assay [7], in [8] and in assay [9] was “inactive” in each case. Also, the Potency entry in assay [10] and in assay [13] was “inactive” throughout. The Potency in assay [6] was 30.6 µM (active); in [11], 20 µM (active); in assay [12] it was 12.6 µM (active).

Consider `CN(C)C(=O)Oc1cc(OC(=O)N(C)C)cc(C(O)CNC(C)(C)C)c1` (stereo not drawn), for which the call in [1] and in assay [4] was inactive. Further, the Potency result in assay [2], in assay [3], in assay [5], in assay [6], in [15] and in assay [7] was “inactive” throughout. Further, the Potency result in assay [9], in assay [10], in [11], in [17], in assay [12] and in assay [13] was “inactive” in each case. In [18], the Potency result was “inactive”. Besides, in assay [14], the max activation is -1.43%. Besides, the Potency in assay [16] is 4.9 µM (active).

`CC(C)(N)Cc1ccccc1Cl`: the outcome in assay [1] and in [4] was inactive. Moreover, the Potency entry in assay [2], in assay [3], in [5], in assay [6], in assay [7] and in [8] was “inactive” throughout. The Potency entry in [9], in assay [10], in assay [11], in assay [17], in assay [13] and in [18] was “inactive” each time. Besides, in assay [16], the Potency was 4.36 µM (active).

Turning to `COC(=O)c1ccccc1CS(=O)(=O)NC(=O)Nc1nc(OC)cc(OC)n1`, the compound was called inactive in [1] and in assay [4]. The Potency result in assay [2], in assay [3], in assay [5], in assay [7], in [8] and in assay [9] was “inactive” in each case. Moreover, the Potency result in [10], in [16], in assay [17], in assay [13] and in assay [18] was “inactive” throughout. The Potency in assay [6] is 34.4 µM (active).

Take `COC(=O)c1ccc(CBr)cc1`: the call in assay [1] and in [4] was inactive. Besides, the Potency result in assay [2], in assay [5], in assay [7], in [8], in assay [9] and in assay [10] was “inactive” in each case. Further, the Potency entry in assay [13] is “inactive”. Besides, the results for the Potency in assay [6], in [16] and in assay [12] were 55.1 µM (active), 64 µM (active) and 36 µM (active), respectively.

In the case of `CCNc1nc(NCC)nc(SC)n1`, the result in assay [1] and in assay [4] was inactive. Also, the Potency entry in assay [2], in assay [3], in assay [5], in [7], in [8] and in assay [9] was “inactive” each time. Further, the Potency result in assay [10], in assay [16], in assay [17], in assay [13] and in assay [18] was “inactive” each time. The Potency in assay [12] was 10 µM (active).

Regarding `CC1N=C(N)OC1c1ccccc1` (stereo not drawn), the compound was classed as inactive in assay [1], in [19] and in [4]. Also, the Potency result in [3], in assay [5], in assay [6], in [7], in assay [9] and in [10] was “inactive” each time. The Potency entry in assay [11], in assay [17], in [12], in [13] and in assay [18] was “inactive” throughout.

For the compound `CC(C)(C)C(=O)C(Cl)Cl`, the compound was called inactive in assay [1] and in assay [4]. In addition, the Potency result in assay [2], in assay [3], in assay [5], in [6], in assay [7] and in assay [8] was “inactive” each time. Further, the Potency result in [9], in [16], in [11], in assay [17], in assay [13] and in assay [18] was “inactive” in each case.
